{"source": "PubChem BioAssay (EPA / NIEHS)", "note": "Results filed as inconclusive are left out. Active and inactive are the calls of the source. The calls were made as follows: active = hit-call score of the fitted dose curve at least 0.9, where 1 is the maximum; inconclusive = response in the unintended direction; inactive = score below 0.9.", "data": [{"test": "ATG_M_32_TRANS: Attagene TRANS-FACTORIAL HepG2 Assay for M32 Transcription Factor (Internal Marker) (AID 2282984)", "settings": "HepG2 Attagene TRANS M32 internal marker reporter", "procedure": "ATG_TRANS is a cell-based, multiplexed-readout assay that uses HepG2, a human liver cell line, with measurements taken at 24 hours after chemical dosing in a 24-well plate.ATG_M_32_TRANS is one of 30 assay component(s) measured or calculated from the ATG_TRANS assay. It is designed to make measurements of mRNA induction, a form of inducible reporter, as detected with fluorescence intensity signals by Reverse transcription polymerase chain reaction (RT-PCR) and Capillary electrophoresis technology.Data from the assay component ATG_M_32_TRANS was analyzed into 1 assay endpoint. This assay endpoint, ATG_M_32_TRANS, was analyzed in the positive analysis fitting direction relative to DMSO as the negative control and baseline of activity. Using a type of inducible reporter, measures of mRNA for gain-of-signal activity can be used to understand the background control at the transcription factor-level as they relate to the gene . Furthermore, this assay endpoint can be referred to as a secondary readout, because this assay has produced multiple assay endpoints where this one serves a background control function. To generalize the intended target to other relatable targets, this assay endpoint is annotated to the background measurement intended target family, where the subfamily is internal marker.\nHuman liver HepG2 cells are transiently transfected with multiple reporter transcription units (MRTUs) in 6-well plates using FuGene 6 reagent (Roche; 3 ml FuGene/1 mg DNA). The MRTU constructs are regulated by a cis-regulating element (promoter). […] A major difference between the CIS and TRANS system is that in CIS activities of endogenous TFs are measured, whereas the TRANS assay evaluates changes in activities of exogenous, chimeric NR-Gal4 proteins. […] At the end of 24 hour incubation, total RNA was isolated using TriZol reagent (Invitrogen). The isolated RNA is then reverse-transcribed using oligo(dT) primer and Mo-MLV reverse transcriptase (Invitrogen) with DNAse I (Ambion) treatment for 30 min. The one-tenth of the produced cDNA was amplified by PCR using Taq DNA polymerase (Invitrogen) and two reporter sequence-specific primers. The PCR products were fluorescently labeled by primer extension with 6-arboxyfluorescein (6-FAM) 5'-labeled reporter sequence-specific primer (2 min at 95 C, 20 s at 68 C and 10 min at 72 C) and these products were digested with 5U of HpaI (New England Biolabs) for 2h at 37 C. The fragments were purified using Qiaquick PCR columns (Qiagen), analyzed on an ABI 3130xL genetic analyzer (Applied Biosystems) with peak positions identified by using a set of X-rhodamine (ROX)-labeled MapMarker1000 molecular weight standards (BioVentures). The raw capillary electrophoresis data was processed using Attagraph software (Attagene).", "values": [{"smiles": "CC1=CCC(=O)O1", "outcome": "inactive"}, {"smiles": "O=C1c2c(O)ccc(Nc3ccc(CCO)cc3)c2C(=O)c2c([N+](=O)[O-])ccc(O)c21", "outcome": "inactive"}, {"smiles": "CN(N=O)C(=O)N[C@@H]1[C@@H](O)[C@H](O)[C@@H](CO)O[C@@H]1O", "outcome": "inactive"}, {"smiles": "Cc1cccc(C)n1", "outcome": "inactive"}, {"smiles": "O=S(=O)(O)c1ccc(Cl)cc1", "outcome": "inactive"}, {"smiles": "CCCCOC(=O)[C@H](C)O", "outcome": "inactive"}, {"smiles": "CCc1ccc(C)nc1", "outcome": "inactive"}, {"smiles": "NCC(F)(F)C(F)(F)C(F)(F)C(F)(F)C(F)(F)C(F)(F)C(F)(F)C(F)(F)F", "outcome": "inactive"}, {"smiles": "O=C(O)C(F)(F)OC(F)(F)C(F)(F)OC(F)(F)C(F)(F)OC(F)(F)F", "outcome": "inactive"}, {"smiles": "COC(=O)c1ccc(C=O)cc1", "outcome": "inactive"}, {"smiles": "Oc1ccc2c(c1)CCC2", "outcome": "inactive"}, {"smiles": "O=C(O)CCC(F)(F)C(F)(F)C(F)(F)C(F)(F)C(F)(F)C(F)(F)C(F)(F)F", "outcome": "inactive"}, {"smiles": "CN1CN(C)CN(C)C1", "outcome": "inactive"}, {"smiles": "O=C(O)C(F)(F)C(F)(F)C(F)(F)OC(F)(C(F)(F)F)C(F)(F)F", "outcome": "inactive"}, {"smiles": "CO[Si](C)(CCC(F)(F)C(F)(F)C(F)(F)C(F)(F)C(F)(F)C(F)(F)F)OC", "outcome": "inactive"}, {"smiles": "O=C(Cl)C(F)(F)C(F)(F)C(F)(F)C(F)(F)C(F)(F)C(F)(F)F", "outcome": "inactive"}, {"smiles": "C[Si](Cl)(Cl)CCC(F)(F)C(F)(F)C(F)(F)C(F)(F)C(F)(F)C(F)(F)F", "outcome": "inactive"}, {"smiles": "O=c1[nH]cccc1O", "outcome": "inactive"}, {"smiles": "CCOCN(C(=O)CS(=O)(=O)O)c1c(C)cccc1CC", "outcome": "inactive"}, {"smiles": "F[Si-2](F)(F)(F)(F)F", "outcome": "inactive"}, {"smiles": "O=S(=O)(Cl)C(F)(F)C(F)(F)C(F)(F)C(F)(F)C(F)(F)C(F)(F)C(F)(F)C(F)(F)F", "outcome": "inactive"}, {"smiles": "O=C1OC(=O)c2ccc3c4c(ccc1c24)C(=O)OC3=O", "outcome": "inactive"}, {"smiles": "O=C(c1ccccc1)c1ccc(O)cc1O", "outcome": "inactive"}, {"smiles": "O=C1C=CC(=O)N1c1ccccc1", "outcome": "inactive"}, {"smiles": "COCCOCCC[Si](C)(O[Si](C)(C)C)O[Si](C)(C)C", "outcome": "inactive"}, {"smiles": "CCCCCCCCCCCCCCCCC", "outcome": "inactive"}, {"smiles": "Brc1nc2ccccc2s1", "outcome": "inactive"}, {"smiles": "OCCCCC(F)(F)C(F)(F)C(F)(F)C(F)(F)F", "outcome": "inactive"}, {"smiles": "CC(C)(C)C(=O)C1C(=O)c2ccccc2C1=O", "outcome": "inactive"}, {"smiles": "CC(C)CC=C(C=O)c1ccccc1", "outcome": "inactive"}, {"smiles": "CCc1cccc(C)c1N(C(=O)C(=O)O)C(C)COC", "note": "(stereo not given)", "outcome": "inactive"}, {"smiles": "Cc1cnccn1", "outcome": "inactive"}, {"smiles": "CCCCCCCCn1sc(Cl)c(Cl)c1=O", "outcome": "inactive"}, {"smiles": "Cc1cc(O)c(C(C)(C)C)cc1C(C)(C)C", "outcome": "inactive"}, {"smiles": "O=C(F)C1(F)C(F)(F)C(F)(F)C(F)(F)C(F)(F)C1(F)F", "outcome": "inactive"}, {"smiles": "OCCCCl", "outcome": "inactive"}, {"smiles": "OCC1CCCO1", "note": "(stereo not given)", "outcome": "inactive"}, {"smiles": "CCC(=O)OC(C)c1ccccc1", "note": "(stereo not given)", "outcome": "inactive"}, {"smiles": "COCCC(=O)OC", "outcome": "inactive"}, {"smiles": "CCc1cc(Cc2cc(CC)c(N)c(CC)c2)cc(CC)c1N", "outcome": "inactive"}]}]}
